This is part of a sample that, as a whole, favours compounds with a hit. Of some 83,000 tested, about 20% had one in any assay.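 The endpoint reported here, percent growth, reads 100 for growth as untreated, 0 for no net growth and -100 for all cells dead.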 The source made the active and inactive calls.

These results are taken from PubChem BioAssay (NCI).

The assay relates to SK-OV-3 ovarian. Briefly: NCI-60 one-dose screen, 48 h (100 = growth as untreated, 0 = no growth, -100 = all killed). The settings on record: 10 µM unless noted. How it is done:
Growth inhibition of the SK-OV-3 human tumor cell line is measured as a screen for anti-cancer activity. Cells are grown in 96 well plates and exposed to the test compound for 48 hours. Compounds are tested at a single concentration, which is 10^-5 M for most compounds. The reported endpoint is percent growth (GI% or GIPRCNT), where numbers from 0 - 100% represent growth inhibition, and numbers from -100% - 0 represent cell death. For example, a value of 40 represents 60% growth inhibition. A value of 0 means no net growth occurred over the course of the experiment. A value of -40 indicates 40% of cells at the beginning of the experiment died by the end of the experiment. A value of -100 means all cells are dead at the end of the experiment.
NCI-60 Human Tumor Cell Lines Screen was performed using the standard one-dose NCI protocol, which is described in more detail at https://dtp.cancer.gov/discovery_development/nci-60/default.htm.
Compounds with GIPRCNT values below 10 were considered active. Activity score was based on GIPRCNT using the following formula: […]
Score is 0 for GIPRCNT values of 100 or above, 50 for GIPRCNT values of 0, and 100 for GIPRCNT values of -100.
Take `CC(C)N=C(N/C(N)=N/c1nc2ccccc2s1)NC(C)C`: the growth is 83.4% (inactive). Regarding `C#C[C@]1(O)CC[C@H]2[C@@H]3CC=C4c5sc(Nc6nc(C)cc(OC)n6)nc5CC[C@]4(C)[C@H]3CC[C@@]21C`, the growth was 47.5% (inactive). The same measure for `O=C(CN1CCN(c2cc(=O)n(-c3ccccc3)c3ccccc23)CC1)Nc1ccc([N+](=O)[O-])cc1`: 99.3% (inactive). The same measure for `COc1ccc(-c2cc(-c3cccc4ccccc34)n3c(n2)nc2ccccc23)cc1`: 58.4% (inactive); for `CN(C)C(=O)c1ccccc1-n1cnc2ccccc2c1=O`: 107% (inactive).

For `NS(=O)(=O)c1ccc(-n2cc(CC=O)nn2)cc1`, the growth is 112% (inactive). The same measure for `Cc1[nH]nc2ccc(-c3nc4cnc(N5CCN(C)CC5)cn4c3Nc3ccc(F)cc3Br)cc12`: 97.4% (inactive); for `COc1ccc(/C=N/Nc2nc(N/N=C/c3ccc(OC)cc3O)nc(N3CCOCC3)n2)c(O)c1`: 89.1% (inactive); for `O=C1c2c(c3c4cc(Br)ccc4[nH]c3c3ccc4ccccc4c23)C(=O)N1CCN1CCCCC1`: 57% (inactive). As for `O=C1NC(=O)/C(=C/c2ccc(OCc3cc4ccccc4nc3Cl)cc2)S1`, the growth was 109% (inactive). The same measure for `COc1cc(C(=O)c2cc(C(C)=O)c3c4ccccc4ccn23)cc(OC)c1OC`: 56.2% (inactive); for `O=C(/C=C1\C=CN(CCCCO)c2ccccc21)n1ccc2ccccc21`: 97.6% (inactive); for `CC1COc2c(N3CCN(C)CC3)c(F)cc3c(=O)c(C(=O)N/N=C/c4cc[nH]c4)cn1c23` (stereo not given): 61.6% (inactive). Take `Fc1ccccc1/C=C(/C1=NCCN1)n1cnc2ccccc21`: the growth was 93.1% (inactive). The same measure for `COc1ccc(NS(=O)(=O)c2ccc(-c3cnc(C4CC4)o3)cc2)cc1Cl`: 60% (inactive). With `COc1ccc(CCN2C(=O)CSC2=S)cc1OC`, the growth is 99.1% (inactive).

As to `COc1cc2c3c(n(CCCNC4CCCC4)c(=O)c2cc1OC)-c1cc2c(cc1C3=O)OCO2`, the growth is 80.7% (inactive).

For `Cc1ccc(NC(=O)c2cccc(CN3CCN(C)CC3)c2)cc1Oc1ccc(-c2[nH]nc3ncnc(N)c23)cc1`, the growth was 78.8% (inactive).

For `COc1ccc(CN2C(=O)/C(=C/c3nc(CO)cs3)SC2=S)cc1`, the growth was 109% (inactive). Regarding `O=C1c2c(c3c4cccnc4[nH]c3c3ccc4ccccc4c23)C(=O)N1CCN1CCNCC1`, the growth was 101% (inactive).

Take `Cn1cc(-c2nn3cc(-c4cccnc4)nc3s2)c2ccccc21`: the growth was 50.7% (inactive). `CC1=C2C(=C[C@@](C)(COS(N)(=O)=O)[C@@H]2O)C(=O)[C@](C)(O)C12CC2`: the growth is 53.9% (inactive). As to `CC1OC(O[C@@H]2[C@H](O)C(CO)OC(O[C@H]3COC(O[C@H]4CC[C@]5(C)[C@H]6CC[C@]78OC[C@@]9(CCC(C)(C)C[C@H]97)[C@H](O)C[C@@]8(C)[C@]6(C)CC[C@H]5C4(C)C)[C@@H](OC4OC(CO)[C@@H](O)[C@@H](O)[C@@H]4O)[C@@H]3O)[C@H]2OC2OC[C@@H](O)[C@@H](O)[C@@H]2O)[C@@H](O)[C@@H](O)[C@H]1O` (stereo not given in full), the growth is -94.3% (active).

Take `COc1ccc(S(=O)(=O)NCCCNc2nccc(-n3cnc4ccccc43)n2)cc1`: the growth is 96.2% (inactive). In the case of `COc1ccc(-c2nc3cc(Cl)c(Cl)cc3n2CC(=O)N=Nc2c(O)[nH]c3ccc(Br)cc23)cc1`, the growth was 13.5% (inactive). Take `O=S(=O)(Nc1cc(Cl)cc(Cl)c1)c1ccc(-c2cnc(C3CC3)o2)cc1`: the growth was 70.2% (inactive). The same measure for `Cc1cc(C(=O)Nc2ccc(SC#N)cc2)c(C)o1`: 111% (inactive). Turning to `CN(C)c1ccc(/C=N/Nc2nc(N/N=C/c3ccc(N(C)C)cc3)nc(N3CCOCC3)n2)cc1`, the growth was 110% (inactive).

`CCC(CC)N1C(=O)/C(=c2\sc3n(c2=O)C2C(NN=3)N(CC)C(=O)N2CC)c2ccccc21` (stereo not given): the growth was 42.6% (inactive). As to `C=CCn1c(SCC(=O)Nc2cccc(C(=O)/C=C/c3cccc([N+](=O)[O-])c3)c2)nc2ccccc2c1=O`, the growth was 116% (inactive).

Take `C#CCOc1ccc(/C=N/Nc2nc(-c3cc(Cl)ccc3Cl)cs2)cc1`: the growth is 97.9% (inactive). The same measure for `C=CCn1c(SCC(=O)Nc2cccc(C(=O)/C=C/c3ccc(C)cc3)c2)nc2ccccc2c1=O`: 113% (inactive); for `CCN1C(=O)N(CC)C2SC(N/N=C/c3cccs3)=NC21` (stereo not given): 31.9% (inactive); for `CS(=O)(=O)c1nccc(-c2c(-c3ccc(F)c(OCc4ccc(F)cc4)c3)nc3sccn23)n1`: 110% (inactive). The same measure for `O=C(Nc1cc(F)cc2cccnc12)c1cnc(N2CCOCC2)cn1`: 95.2% (inactive).

On to `C=CCn1c(SCC(=O)Nc2cccc(C(=O)/C=C/c3ccc(Cl)cc3)c2)nc2ccccc2c1=O`, for which the growth is 110% (inactive). Regarding `O=C(Nc1cccc(-c2nc(-c3ccc(NC(=O)c4cccs4)cc3Cl)no2)c1)Nc1ccc(NC(=O)C2CC2)c(C(F)(F)F)c1`, the growth is -30.6% (active). The same measure for `C/C(=C(/c1ccc(O)cc1)c1ccc(OCCN2CCCC2)cc1)c1ccc(Cl)cc1`: 76.7% (inactive); for `C#C[C@]1(O)CC[C@H]2[C@@H]3CC=C4c5sc(Nc6cccc(Cl)n6)nc5CC[C@]4(C)[C@H]3CC[C@@]21C`: -13.7% (active); for `c1ccc(-c2n(Cc3ccc4ccccc4c3)c3c4ccccc4c4ccccc4c3[n+]2Cc2ccc3ccccc3c2)cc1`: -84.5% (active).
